In PubChem BioAssay (Tox21):
Inconclusive results are not listed. Activity calls are given as the source filed them. Unless noted, the call rests on the fitted dose curve; in most records, active means well fitted curve in the direction sought with a large enough effect in the repeat runs; inconclusive means weak or mixed curves; inactive means no such curve, though single readings can be large; an effect the other way counts as inactive or inconclusive.

Key:
[1] = qHTS RealTime-Glo MT Cell Viability Assay in HEK293 cells - 24 hour (AID 1224886); further: top concentration of the series differs between compounds; nearly all actives have a fitted effect of over 50% in size
Procedure, shortened: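 HEK293 cells were seeded at 600 cells/well together with NanoLuc luciferase and cell-permeant prosubstrate, preincubated 5 h at 37 C/5% CO2, then given compound in DMSO by pintool. Luminescence from viable-cell prosubstrate reduction was read repeatedly over 40 h.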

[2] = qHTS RealTime-Glo MT Cell Viability Assay in HEK293 cells - 8 hour (AID 1224887); further: top concentration of the series differs between compounds; nearly all actives have a fitted effect of over 50% in size
Procedure, shortened: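 600 cells/well were plated with the nonlytic NanoLuc/prosubstrate reagent, pre-incubated 5 h, then given 23 nL of compound in DMSO. Incubation at 37 C for 40 h, with luminescence from viable-cell-reduced substrate read repeatedly from 0 h.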

[3] = A CellTox Green Cytotoxicity Assay to monitor cytotoxicity in HEK293 cells - 16 hour (AID 1224888); further: nearly all actives have a fitted effect of over 35% in size
Procedure, shortened: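 HEK293 cells, 600/well, were preincubated 5 hours and then exposed to compounds at 37 C for up to 40 hours. A cell-impermeant cyanine dye staining dead-cell DNA was read by fluorescence at 0, 8, 16, 24, 32 and 40 h time points.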

[4] = qHTS RealTime-Glo MT Cell Viability Assay in HepG2 cells - 0 hour (AID 1224889); further: nearly all actives have a fitted effect of over 50% in size
Procedure, shortened: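 HepG2 cells were seeded at 600 cells/well together with NanoLuc luciferase and a cell-permeant prosubstrate, preincubated 5 h at 37 C/5% CO2, then pin-dosed with compounds in DMSO. Nonlytic luminescence from viable cells was read at each time point.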

[5] = A CellTox Green Cytotoxicity Assay to monitor cytotoxicity in HepG2 cells - 8 hour (AID 1224890); further: nearly all actives have a fitted effect of over 45% in size; further: potency means the concentration at half of the fitted maximal effect
Procedure, shortened: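 HepG2 cells, 600/well, preincubated 5 h with CellTox Green dye, then exposed to Tox21 compounds in DMSO at 37 C for up to 40 h. Dead-cell DNA fluorescence read at the indicated time point.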

[6] = qHTS assay to identify small molecule antagonists of the estrogen receptor alpha (ER-alpha) signaling pathway using the BG1 cell line in the presence of 0.1 nM 17-beta-estradiol - cell viability counter screen (AID 1259241); further: nearly all actives have a fitted effect of over 40% in size
Procedure, shortened: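 In this screen, hormone-deprived VM7Luc4E2 cells were seeded at 4,000 per well, dosed with compound and 0.1 nM estradiol final, and incubated 22 hr at 37C and 5% CO2; fluorogenic live-cell protease signal reported viability.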

[7] = qHTS assay to identify small molecule antagonists of the androgen receptor (AR) signaling pathway using the MDA cell line in the presence of 0.5 nM R1881 - cell viability counter screen (AID 1259242); further: nearly all actives have a fitted effect of over 45% in size
Procedure, shortened: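 MDA-kb2 cells (MMTV-luciferase, AR/GR responsive) were treated with compounds plus 0.5 nM R1881 (final) for 16 hr at 37C, 0% CO2. Viability was then read in the same wells as live-cell protease fluorescence (CellTiter-Fluor, 30 min).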

[8] = biological target: Estrogen receptor (Homo sapiens) (UniProt P03372); test: qHTS assay to identify small molecule antagonists of the estrogen receptor alpha (ER-alpha) signaling pathway using the BG1 cell line in the presence of 0.1 nM 17-beta-estradiol (AID 1259244); further: nearly all actives have a fitted effect of over 50% in size
Sequence of Estrogen receptor (Homo sapiens) (P03372 whole entry, looked up): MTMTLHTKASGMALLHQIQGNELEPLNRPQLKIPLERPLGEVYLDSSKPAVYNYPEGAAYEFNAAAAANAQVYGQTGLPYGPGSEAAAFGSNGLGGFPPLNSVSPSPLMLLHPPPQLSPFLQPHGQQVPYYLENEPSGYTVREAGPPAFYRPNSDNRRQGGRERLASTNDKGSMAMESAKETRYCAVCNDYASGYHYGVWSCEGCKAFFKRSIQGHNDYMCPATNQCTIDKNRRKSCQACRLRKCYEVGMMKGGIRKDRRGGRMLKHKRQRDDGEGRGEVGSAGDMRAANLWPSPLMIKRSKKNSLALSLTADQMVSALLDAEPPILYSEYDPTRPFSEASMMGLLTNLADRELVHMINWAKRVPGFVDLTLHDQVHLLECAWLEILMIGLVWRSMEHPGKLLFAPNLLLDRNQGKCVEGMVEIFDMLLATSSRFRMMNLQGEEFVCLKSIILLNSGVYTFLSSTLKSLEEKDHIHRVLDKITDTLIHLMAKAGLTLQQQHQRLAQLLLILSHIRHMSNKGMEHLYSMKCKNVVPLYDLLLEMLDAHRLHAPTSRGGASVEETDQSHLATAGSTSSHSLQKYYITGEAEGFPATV
Procedure, shortened: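 VM7Luc4E2 cells (endogenous full-length ER-alpha, 4×ERE-luciferase), kept 5 days in phenol red-free, charcoal-stripped FBS medium; 4,000 cells/well. Compounds added with 0.1 nM (final) 17beta-estradiol, 22 hr at 37C; luminescence read with ONE-Glo after 30 min.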

[9] = qHTS assay to identify small molecule phospholipidosis (PLD) inducers (AID 1259344; active means well fitted curve in the direction sought with a large enough effect; an effect the other way counts as inactive or inconclusive)
Procedure, shortened: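 HepG2 cells, 900/well, treated with compound plus LipidTOX Red for 24 h at 37 C; amiodarone positive and DMSO negative controls. Fixed with paraformaldehyde/Hoechst, then high-content imaging scored LipidTOX pit count and integrated intensity per well and per cell.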
On the % scale 0 is the no-effect control and ±100 the full control effect.

Cc1oc(=O)oc1CN1CCN(c2cc3c(cc2F)c(=O)c(C(=O)O)c2n3C(C)S2)CC1 (configuration not stated)
inactive: Potency [1] | Potency [2] | Potency [3] | Potency [4] | Potency [6] | Potency [7] | Potency [8] | outcome [9]
active: Potency [5] 535 nM

C[C@H](CCC(=O)O)[C@H]1CC[C@H]2[C@@H]3[C@H](O)C[C@@H]4C[C@H](O)CC[C@]4(C)[C@H]3C[C@H](O)[C@]12C
inactive: Potency [1] | Potency [2] | Potency [3] | Potency [4] | Potency [5] | Potency [6] | Potency [7] | Potency [8] | outcome [9]

CCCCCC1Nc2cc(C(F)(F)F)c(S(N)(=O)=O)cc2S(=O)(=O)N1 (configuration not stated)
inactive: Potency [1] | Potency [2] | Potency [3] | Potency [4] | Potency [5] | Potency [6] | Potency [7] | Potency [8] | outcome [9]

CCOC(=O)OCC/C(SC(=O)OCC)=C(\C)N(C=O)Cc1cnc(C)nc1N
inactive: Potency [1] | Potency [2] | Potency [3] | Potency [4] | Potency [5] | Potency [6] | Potency [7] | PLD induction [9] 2.13% [at 1.53 µM]

C=CCOc1c(Br)cc(C(C)(C)c2cc(Br)c(OCC=C)c(Br)c2)cc1Br
inactive: Potency [1] | Potency [2] | Potency [3] | Potency [4] | Potency [5] | Potency [6] | Potency [7] | Potency [8]

CCC(=O)c1ccc(O)cc1
inactive: Potency [1] | Potency [2] | Potency [3] | Potency [4] | Potency [5] | Potency [6] | Potency [7] | Potency [8] | outcome [9]

CCCCC(CC)COC(=O)c1ccccc1 (configuration not stated)
inactive: Potency [1] | Potency [2] | Potency [3] | Potency [4] | Potency [5] | Potency [6] | Potency [7] | Potency [8]

Cc1ccccc1N1CCN(CCc2nnc3n2CCCC3)CC1
inactive: Potency [1] | Potency [2] | Potency [3] | Potency [4] | Potency [5] | Potency [6] | Potency [7] | outcome [9]

O=c1[nH]c(=O)c2[nH]c(=O)[nH]c2[nH]1
inactive: activity change, negative = cytotoxicity [1] 8.57% [at 6.97 µM] | activity change, negative = cytotoxicity [2] 9.35% [at 6.97 µM] | activity change [3] -15.6% [at 6.97 µM, stronger effect = higher value] | activity change, negative = cytotoxicity [4] -4.02% [at 6.97 µM] | cytotoxicity increase [5] 1.39% [at 6.97 µM] | activity change, negative = cytotoxicity [6] 0.489% [at 8.39 µM] | viability change, negative = cytotoxic [7] -0.67% [at 8.39 µM] | activity change, negative = inhibition [8] -0.565% [at 8.39 µM] | outcome [9]

Cc1cc(C)cc([N+](=O)[O-])c1
inactive: Potency [1] | Potency [2] | Potency [3] | Potency [4] | Potency [5] | Potency [6] | Potency [7] | Potency [8]

COc1cc2c(Nc3ccc(Br)cc3F)ncnc2cc1OCC1CCN(C)CC1
inactive: Potency [1] | Potency [2] | Potency [3] | Potency [4] | Potency [5] | Potency [6] | Potency [7] | Potency [8] | outcome [9]

CC(=O)Nc1ncc([N+](=O)[O-])s1
inactive: Potency [1] | Potency [2] | Potency [3] | Potency [4] | Potency [5] | Potency [6] | Potency [7] | Potency [8] | outcome [9]

C1CCN2C[C@@H]3C[C@@H](CN4CCCC[C@@H]34)[C@H]2C1
inactive: Potency [1] | Potency [2] | Potency [3] | Potency [4] | Potency [5] | Potency [6] | Potency [7] | outcome [9]

O=c1cc(O)c(Cl)c[nH]1
inactive: Potency [1] | Potency [2] | Potency [3] | Potency [4] | Potency [5] | Potency [6] | Potency [7] | outcome [9]

CCNC(=O)NCCCOc1cccc(CN2CCCCC2)c1
inactive: Potency [1] | Potency [2] | Potency [3] | Potency [4] | Potency [5] | Potency [6] | Potency [7] | Potency [8] | outcome [9]

O=P(O)(O)OCC(O)CO (configuration not stated)
inactive: Potency [1] | Potency [2] | Potency [3] | Potency [4] | Potency [5] | Potency [6] | Potency [7] | Potency [8] | outcome [9]

CC(=O)c1ccc(OCC(=O)N2CCCCC2)cc1
inactive: Potency [1] | Potency [2] | Potency [3] | Potency [4] | Potency [5] | Potency [6] | Potency [7] | Potency [8] | outcome [9]

CC(Cl)COP(=O)(OCC(C)Cl)OCC(C)Cl (configuration not stated)
inactive: Potency [1] | Potency [2] | Potency [3] | Potency [4] | Potency [5] | Potency [6] | Potency [7] | Potency [8]

Nc1nc(=O)n([C@@H]2O[C@H](CO)[C@@H](O)[C@@H]2F)cc1I
inactive: Potency [1] | Potency [2] | Potency [3] | Potency [4] | Potency [5] | Potency [6] | Potency [7] | Potency [8]

O=C(COCCOCCOCC(=O)Nc1c(I)cc(I)c(C(=O)O)c1I)Nc1c(I)cc(I)c(C(=O)O)c1I
inactive: Potency [1] | Potency [2] | Potency [3] | Potency [4] | Potency [5] | Potency [6] | Potency [7] | Potency [8] | outcome [9]

CCN(CCC#N)c1ccccc1
inactive: Potency [1] | Potency [2] | Potency [3] | Potency [4] | Potency [5] | Potency [6] | Potency [7] | Potency [8]

CCC1Nc2cc(Cl)c(S(N)(=O)=O)cc2S(=O)(=O)N1 (configuration not stated)
inactive: Potency [1] | Potency [2] | Potency [3] | Potency [4] | Potency [5] | Potency [6] | Potency [7] | outcome [9]
